Experimental findings from PubChem BioAssay AID2685 (National Center for Advancing Translational Sciences (NCATS), 2010) are described below.

Molecules are shown by their SMILES. The campaign covered roughly 320,000 compounds. About 2,100 (0.66%) were called active. Inconclusive results (about 53%) are left out. Calls come from the whole dose curve; as a rule, active = well fitted inhibition curve with a large enough effect in the signal ratio, with a control signal flat (not every such curve was filed as active); inconclusive = small, poorly fitted or top-dose-only effect, or effect the other way, or a change in a side signal; inactive = flat fitted curve, though single readings scatter; the % refers to the signal ratio. Shown is part of a subset that was picked to be rich in actives.
Potency is the fitted concentration of half-maximal effect.

The assay is described as follows: qHTS Assay for Lipid Storage Modulators in Drosophila S3 Cells.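 For cell number change: cells counted by Cell Tracker Red CMTPX staining in the red channel.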 For lipid storage change, negative = inhibition: % is set by controls: 0 for no effect and ±100 for the full control effect. Particulars: BODIPY lipid droplet fluorescence, 18-24 h, cells fed with added oleic acid; cell number change: measured here: cell count max response; series mostly up to 46.1 µM; lipid storage change, negative = inhibition: at the top concentration. A digest of the protocol: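 Drosophila S3 cells loaded with oleic acid (400 uM, as added) and compounds at several concentrations; lipid droplets imaged by 488-nm laser-scanning cytometry, 500–530 nm intensity and object ratio to cell channel. Percent activity normalized to 20 uM Triacsin C.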
On to `CC(C)(C)C(=O)N1CCN(c2ccc(NC(=O)c3ccc([N+](=O)[O-])o3)cc2)CC1`, for which the outcome was inactive and the cell number change was determined as 19.6%.

Consider `CCC(=O)c1ccc(NC(C)=O)cc1O`, for which the “lipid storage change, negative = inhibition” value is -9.98% (inactive) and the cell number change came out at -16.5%.

Take `CN(C(=O)CC1C(=O)NCCN1Cc1ccc(F)c(F)c1)C1CCOCC1` (centres undefined): the “lipid storage change, negative = inhibition” value was 28.1% (inactive) and the cell number change stood at 1.07%.

`CC(C)(C)c1ccc(NC(=O)Nc2ccc3ccccc3n2)cc1`: the “lipid storage change, negative = inhibition” value was 1.36% (inactive) and the cell number change is 14.5%.

With `CCC1Oc2ccccc2N(CC(=O)NC2CCCCC2)C1=O` (centres undefined), the compound was classed as inactive and the cell number change is 2.82%.

With `COc1cccc(OC)c1NC(=O)C1CCCN1C(=O)NCc1ccccc1` (centres undefined), the Potency was 29.1 µM (active) and the cell number change was -20.9%.

`Cc1ccc(S(=O)(=O)Nc2ccc(-n3cnnn3)cc2)c(C)c1`: the Potency is 0.58 µM (active) and the cell number change is -8.9%.

Regarding `COc1ccc(N2C(=S)N=C(Nc3cccc(C)c3)C23CCCCC3)cc1`, the compound was called inactive and the cell number change stood at -6.29%.

`CC(=O)c1sc2nsc(SCCN3CCCCC3)c2c1N`: the “lipid storage change, negative = inhibition” value is -3.85% (inactive) and the cell number change was 1.58%.

In the case of `CCOC(=O)CSc1nc(C)cc(C)n1`, the Potency is 23.1 µM (active) and the cell number change was 4.86%.

In the case of `Cc1ccc(C(=O)/C=C/N(C)C)o1`, the “lipid storage change, negative = inhibition” value was -9.3% (inactive) and the cell number change was found to be -4.62%.

`CCOc1ccc(Br)cc1S(=O)(=O)NCc1ccncc1`: the “lipid storage change, negative = inhibition” value is 15.6% (inactive) and the cell number change came to 3.33%.

As to `CC(=O)N1CCc2cc(Br)cc(S(=O)(=O)N3CCCCC3)c21`, the compound was called inactive and the cell number change was -26.2%.

For the compound `O=C(NCC1CC1)c1ccc2c(c1)S(=O)(=O)c1cc(Cl)ccc1C2=O`, the “lipid storage change, negative = inhibition” value is 5.36% (inactive) and the cell number change is 7%.

`COc1cc(C(=O)NC2CCCc3c2cnn3-c2ccccc2F)cc(OC)c1OC` (centres undefined): the Potency was 16.4 µM (active) and the cell number change is 22.4%.

Take `COc1ccc(S(=O)(=O)N(C)c2ccc(C(=O)N3CCC(C(N)=O)CC3)cc2)cc1`: the “lipid storage change, negative = inhibition” value is 1.68% (inactive) and the cell number change is -14.8%.

Consider `N#Cc1ccccc1S(=O)(=O)N1CCN(S(=O)(=O)c2ccc(Br)c(C(=O)O)c2)CC1`, for which the “lipid storage change, negative = inhibition” value is -3.74% (inactive).

Turning to `O=C(CCSc1ccccc1)Nc1ccccc1C(=O)N1CCCC1`, the “lipid storage change, negative = inhibition” value is 8.31% (inactive) and the cell number change is -3.09%.

Take `O=C(CC1SC(=Nc2ccc(OC(F)F)cc2)N(CCC2=CCCCC2)C1=O)Nc1ccccc1F` (centres undefined): the “lipid storage change, negative = inhibition” value was 9.36% (inactive) and the cell number change was -16.7%.

In the case of `COc1ccc(C2=NC(C)(C)Cc3cc(OC)c(OC)cc32)cc1`, the “lipid storage change, negative = inhibition” value is 14.1% (inactive) and the cell number change stood at -1.73%.

As for `CC(Oc1ccccc1)c1nnc(N)s1` (centres undefined), the “lipid storage change, negative = inhibition” value is -1.67% (inactive) and the cell number change was 14.9%.

Turning to `CCCCCOc1ccc(/C=C/C(=O)NCCc2nc3ccccc3[nH]2)cc1OC`, the Potency was 13 µM (active) and the cell number change was -28.6%.

Regarding `COc1cccc(NC(=O)C(=O)NCCC2CCCCN2S(=O)(=O)c2ccccc2)c1` (centres undefined), the Potency is 9.2 µM (active) and the cell number change was found to be -3.85%.

As to `Cc1ccc(OCC(=O)NNC(=S)NC(=O)c2ccc(Br)o2)c(C)c1`, the call was inactive and the cell number change amounted to 7.54%.

Consider `O=C(Nc1nncs1)c1ccc2c(c1)OCO2`, for which the Potency is 4.61 µM (active) and the cell number change was 11.7%.

Regarding `COC(=O)C(C)N(C(=O)c1cccc(Cl)c1)c1c(C)cccc1C` (centres undefined), the result was inactive.

Take `COc1ccc(NC(=O)c2cccc(N3C(=O)C4C5C=CC(C6CC56)C4C3=O)c2)cc1` (centres undefined): the “lipid storage change, negative = inhibition” value was 20.3% (inactive) and the cell number change worked out at 8.84%.

With `COc1ccccc1-n1c(SCC(=O)N2CCOCC2)nc(O)c(Cc2ccccc2)c1=O`, the Potency was 13 µM (active) and the cell number change was -8.86%.
